Screens as filed in PubChem BioAssay.
This is a sample that favours compounds with a hit; in the whole collection about 6.5% have one here.
HCMV inh – blocks human cytomegalovirus replication | HFF cells, HCMV-luciferase reporter, 72 h; active compounds read low | activity change, negative = inhibition, % at 57.5 µM | actives 4.5% (n = 410,000); in the data active = activity change below about -60%; inconclusive = no clear call, values can overlap the other calls; inactive = above about -39%
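Two compound doses tested in HFFs infected with HCMV-luciferase, MOI 1 PFU/cell, 72 h at 37C. Lysate luminescence read with OneGlo; data normalized against buffer-only and 10uM Salinomycin inhibitor controls.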
Lassa entry inh – blocks Lassa virus binding to or entry into cells. Potency, µM (series often up to 37.9 µM), for the others: top-dose activity change, negative = inhibition, usual class: inhibitors. actives 1.2% (n = 300,000). Lassa virus pseudotype entry inhibition, cell reporter. AID 540256; calls by dose curve; tested in HEK293 cells; note: potency is the fitted concentration of half-maximal effect; nearly all actives have a fitted effect of over 50% in size
MARV entry inh – inhibitors of Marburg virus binding or cell entry; Marburg virus pseudotyped entry inhibition, cell reporter; Potency, µM (series often up to 37.8 µM), without a hit: top-dose activity change, negative = inhibition, usual class: inhibitors; actives 1.8% (n = 300,000); AID 540276; calls by dose curve; tested in HEK293 cells; note: potency is the fitted concentration of half-maximal effect
VACV Venus inh – inhibitors of vaccinia virus (Venus reporter); Vaccinia virus Venus reporter expression, fluorescence; actives 0.46% (n = 330,000); Potency, µM (series often up to 36.5 µM), without a hit: at the top dose activity change, negative = inhibition, hits mostly inhibitors; AID 720580; calls by dose curve; tested in A549 cells; note: potency is the fitted concentration of half-maximal effect; nearly all actives have a fitted effect of over 30% in size
Vaccinia mCherry – inhibitors of vaccinia virus infection (mCherry reporter signal); Vaccinia virus mCherry reporter infection, fluorescence; Potency, µM (top dose mostly 36.5 µM), for inactives: at the highest dose activity change, negative = inhibition, usual class: inhibitors; actives 0.63% (n = 310,000); AID 720579; calls by dose curve; tested in A549 cells; note: potency is the fitted concentration of half-maximal effect; nearly all actives have a fitted effect of over 35% in size
FMDV inh – foot and mouth disease virus antiviral activity. FMDV antiviral cell-based qHTS. Potency, µM (doses to about 57.9 µM), inactives show top-dose activity change, negative = inhibition, usual class: inhibitors. actives 1.2% (n = 410,000). AID 1159524; calls by dose curve; tested in HEK293T cells; note: read-out not given here; potency is the fitted concentration of half-maximal effect; nearly all actives have a fitted effect of over 45% in size
Active calls of the source: *; i = inactive; u = inconclusive; x = no result shown; ! = not confirmed by another sample; [ ] = remark or other dose. % is set by controls: 0 for no effect and ±100 for the full control effect.

SMILES | HCMV inh | Lassa entry inh | MARV entry inh | VACV Venus inh | Vaccinia mCherry | FMDV inh
N#C/C(=C\c1ccc(O)cc1)C(=O)O | -73.5*! | x | x | -18.2% | 9.6% | -12.9%
CCC(=O)n1nc(NCc2ccc(OC)c(OC)c2)nc1NCc1ccc(OC)c(OC)c1 | -27.1 | -1.7% | -6.6% | u | x | 17.8µM*
Cc1cc(C(=O)Nn2c(-c3ccc(Br)cc3)nc3ccccc3c2=O)ccc1[N+](=O)[O-] | -75.3* | -9.2%[46.1 µM] | u | -21.5% | i | u
Cc1cccc(N2CCN(Cc3cc(=O)oc4cc(C)ccc34)CC2C)c1 (stereo unspecified) | -65.6* | 10.4%[46.1 µM] | 10.2%[46.1 µM] | -1.6% | -3.9% | -23.5%
CCC(c1nnnn1Cc1ccccc1)N(Cc1ccccc1)Cc1cc2cc(C)ccc2[nH]c1=O (stereo unspecified) | x | x | x | -20.4% | -21.4% | x
COC(=O)c1cc(C(=O)N2CCN(c3ncccn3)CC2)cc([N+](=O)[O-])c1 | -6.0 | -11.6%[46.1 µM] | -3.9%[46.1 µM] | -14.6% | -23.8% | -2.7%
COCCNC(=S)N/N=C1\CC(C)CC(C)(C)C1 (stereo unspecified) | -76.0* | -7.5% | -16.6% | 11.2% | -17.8% | -15.9%
O=c1c2cc(Br)ccc2[nH]c(=S)n1Cc1ccccc1 | -62.8* | u | -2.1%[46.1 µM] | -12.8% | i | -21.8%
Cc1ccc(NC(=O)c2c(NC(=O)c3ccccc3Cl)sc3c2CCC3)cc1 | -1.1 | 23.4%[46.1 µM] | x | -7.7% | -20.9% | -5.5%
CC1(C)NC(=O)N(CCCCOc2ccc(Cl)cc2)C1=O | 3.7 | -2.0% | 19.8% | x | x | -6.6%
CCC(=O)N1CCCc2cc(S(=O)(=O)N3CCC(C(=O)NC4CCC(C)CC4)CC3)ccc21 (stereo unspecified) | 2.9 | -28.5%[46.1 µM] | x | -19.7% | -5.0% | -19.5%
Cc1ccc2nc(-c3ccccn3)c(Nc3ccccc3C)n2c1 | -100.4* | u | 8.9%[46.1 µM] | u | 6.31µM* | u
COCCNC(=O)Nc1cc(C(=O)NCc2ccc(C(C)C)cc2)ccc1N1CCCC1 | -1.4 | 1.2%[46.1 µM] | x | -20.7% | i | -13.5%
Cn1c(=O)c2c(nc(CN3CCC(Cc4ccccc4)CC3)n2CCN2CCOCC2)n(C)c1=O | 31.9 | 10.3µM* | 10.6% | x | x | 0.0%
Cc1oc(-c2ccccc2NC(=O)C2CCC2)nc1CNC(=O)c1ccccn1 | x | x | x | -0.6% | -4.5% | -6.2%
Cc1cc(C)c2c(CN3CCN(Cc4ccccc4)CC3)cc(=O)oc2c1 | -61.7* | x | x | x | x | 0.0%
CN1CCN(C(=O)CCN2C(=O)/C(=C\c3ccccc3F)SC2=S)CC1 | -20.6 | x | x | x | x | -17.1%
CC(C)c1ccc(/C=N/Nc2ccc(C(=O)O)cc2)cc1 | -63.5* | 0.651µM* | 1.46µM* | x | x | 44.7µM*
COC(=O)c1c(NC(=O)c2nc3ccccc3s2)sc2c1CC(C)(C)NC2(C)C | -26.2 | x | x | 11.2µM* | u | -28.5%
COc1ccc(Oc2ncc3nc(-c4cc(F)cc(F)c4)c(=O)n(C[C@H]4CCCO4)c3n2)cc1 | x | x | x | x | x | -17.0%
COc1ccc(C2=C3CCC[C@]4(C)CCO[C@]34C=CC2=O)cc1 | -11.5 | x | x | x | x | x
CCCCCCC#C[C@@H]1C=C[C@H](OC(=O)OCC)[C@@H](COC(=O)OCC)O1 | x | x | -12.0%[14.2 µM] | x | x | x
O=C(NC1CCCc2c1cnn2-c1ccccc1F)c1ccncc1 (stereo unspecified) | -84.0* | x | x | -28.7% | u | u
O=C(Nc1cccc(Cl)c1)Nc1ccc(Br)cc1F | -69.0* | u | u | u | u | -19.1%
CCC[C@@H](/C=C/C(=O)OCC)NC(=O)C(F)(F)F | -4.6 | x | x | x | x | x
COc1ccc(OC)c(-c2cc(Cl)c3c(c2)CC(CNC(=O)c2coc4c2C(=O)CCC4)O3)c1 (stereo unspecified) | x | x | x | 3.4% | -9.7% | 17.8%
NS(=O)(=O)c1ccc(NC(=O)c2cnn3c2NC(=C2CC2)C=C3C(F)F)cc1 | x | x | x | -15.3% | -6.9% | x
O=C(CSc1ccccc1)N1CCc2c([nH]c3ccccc23)C1c1ccc(F)cc1 (stereo unspecified) | -30.5 | u | x | -23.3% | i | 4.1%
COc1ccc(-n2nc(C(=O)NCCc3cccc(C)c3)c3c4ccccc4n(C)c3c2=O)cc1Cl | 6.1 | 23.1%[46.1 µM] | -0.8%[46.1 µM] | -9.1% | -13.9% | -23.6%
